This is part of a sample that, as a whole, favours compounds with a hit. Of some 83,000 tested, about 20% had one in any assay.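 Growth was measured after 48 h exposure to one concentration of compound in 96-well plates. Values under 10 count as active.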 Unmarked numbers belong to inactive results. The source made the active and inactive calls.

In one test the test system is OVCAR-5 ovarian. Put plainly: NCI-60 one-dose screen, 48 h (100 = growth as untreated, 0 = no growth, -100 = all killed). Conditions: 10 µM unless noted.
In the case of `Cn1ccnc1C(=O)/C=C/c1ccc(NC(=O)Nc2ccc(Cl)cc2)cc1`, the growth was 110%.

Turning to `C#Cc1nc(C2=C(C)/C(=N/OCc3ccccc3)CC2)cs1`, the growth was 54.6%.

In the case of `COc1ccc(-n2c(SCC(=O)Nc3ccc(-c4nc5ccccc5[nH]4)cc3)nc3ccccc3c2=O)cc1`, the growth is 68.5%.

As for `COc1cc(OC)c(S(=O)(=O)NNC(=O)c2ccncc2)cc1C(=O)/C=C/c1ccc(C)cc1`, the growth was 110%.

Turning to `COC(=O)C(C)NS(=O)(=O)/N=C1\NC(=O)NC1=C(Cl)Cl` (centres undefined), the growth is 98.8%.

`COc1ccc(C(=O)/C=C/c2ccc(Oc3nc(NCCO)nc(N4CCOCC4)n3)c(OC)c2)cc1`: the growth was 99.9%.

For `NS(=O)(=O)c1cccc(Nc2nc(SCC(=O)c3ccc(Br)cc3)nc3ccccc23)c1`, the growth is 115%.

Consider `O=C(N/N=C/c1ccc([N+](=O)[O-])o1)c1[nH]c2ccc(Br)cc2c1-c1ccccc1`, for which the growth was 35.7%.

Take `O=C(N/N=C/c1cccs1)c1[nH]c2ccc(Br)cc2c1-c1ccccc1`: the growth was 46.1%.

In the case of `COc1cc2cc(Oc3ccc(NC(=O)c4cccc(C(F)(F)F)c4)cc3)c(C)nc2cc1OCCN1CCCCC1`, the growth was 98.7%.

For the compound `Cc1sc2c(c1C)c(=O)nc1c(-c3nc(-c4ccc(F)cc4)no3)n[nH]n12`, the growth is 103%.

Regarding `N#Cc1nc(-c2ccccc2)oc1N1CC[C@@H](CO)C1`, the growth is 108%.

In the case of `Cn1ccnc1C(=O)/C=C/c1ccc(NC(=O)Nc2ccc(F)cc2)cc1`, the growth was 57.7%.

With `COc1ccc(NC2=C(Cl)C(=O)C(C)=C(C)C2=O)cc1OC`, the growth is 103%.

As for `NS(=O)(=O)c1ccc(Nc2nc(Nc3ccccc3)nc(-n3nc(-c4ccccc4)cc3-c3ccccc3)n2)cc1`, the growth is 78.1%.

As to `C#Cc1nc(C2=C(C)C(O)/C(=N/O)C2)cs1` (centres undefined), the growth was 100%.

With `Cc1ccc2c(n1)C(=O)C(Cl)=C(Nc1cccc(C(C)C)c1)C2=O`, the growth was 109%.

As for `CN1CCc2c(sc3ncnc(N/N=C/c4ccc(Cl)c(Cl)c4)c23)C1`, the growth was 71.4%.

With `O=C(CSc1nnc(-c2ccc3nc(-c4ccc(Cl)cc4)[nH]c3c2)o1)Nc1ccc(C(=O)/C=C/c2ccc(Cl)cc2)cc1`, the growth is 108%.

As to `O=C(N/N=C/c1ccc(Br)s1)c1[nH]c2ccc(Br)cc2c1-c1ccccc1`, the growth was 52%.

Take `C#Cc1nc(C2=C(C)C(O)CC2)cs1` (centres undefined): the growth was 120%.

With `O=C(N/N=C/c1ccc[nH]1)c1[nH]c2ccc(Br)cc2c1-c1ccccc1`, the growth was 43.7%.

As for `COc1ccc(/C=N/NC(=O)c2[nH]c3ccc(Br)cc3c2-c2ccccc2)s1`, the growth is 51.2%.

With `C/C(=N\NC(N)=O)c1c(O)sc(=O)[nH]c1=O`, the growth is 102%.

`C#Cc1nc(C2=C(C)C(=O)/C(=N/OC(C)=O)C2)cs1`: the growth was 99.4%.

Consider `Cn1ccnc1C(=O)/C=C/c1ccc(NC(=O)Nc2ccccc2)cc1`, for which the growth was 14.8%.

On to `COc1cc(/C=C/C(=O)c2cc(OC)c(OC)c(OC)c2)ccc1OCc1ccccc1`, for which the growth was 47%.

On to `CC(O)C(NC(=O)C1CCCN1C(=O)CNC(=O)C1CC(=O)NCC(=O)NC(Cc2c[nH]c3ccccc23)C(=O)NC(Cc2ccc(O)cc2)C(=O)NCC(=O)NC(CO)C(=O)NC(CCC(N)=O)C(=O)NC(Cc2c[nH]c3ccccc23)C(=O)N1)C(=O)NCC(=O)NC(CCC(N)=O)C(=O)NC(CCCNC(=N)N)C(=O)NC(CC(=O)O)C(=O)O` (centres undefined), for which the growth was 110%.

Regarding `COc1cc(/C=C/C(=O)c2cc(OC)c(OC)c(OC)c2)ccc1OCc1ccc(F)cc1`, the growth is 57.7%.

Consider `O=C(N/N=C/c1ccc([N+](=O)[O-])s1)c1[nH]c2ccc(Br)cc2c1-c1ccccc1`, for which the growth is 27.9%.

As for `N#Cc1c(-c2ccc(Cl)cc2)nc2c(-c3ccccc3)c(Nc3ccccc3)nn2c1N`, the growth is 67.4%.

Take `O=C(Oc1ccc2ccc(=O)oc2c1)c1ccc(Cl)cc1`: the growth was 110%.

`C#Cc1nc(C2=C(C)C(OC(=O)CCC(=O)O)CC2)cs1` (centres undefined): the growth was 125%.

Take `C#Cc1nc(C2=C(C)C(=N\O)/C(=N/O)C2)cs1`: the growth is 109%.

In the case of `O=C(N/N=C/c1ccco1)c1[nH]c2ccc(Br)cc2c1-c1ccccc1`, the growth is 36.7%.

With `COC(=O)C(Cc1ccccc1)NS(=O)(=O)/N=C1\NC(=O)NC1=C(Cl)Cl` (centres undefined), the growth is 115%.

`N#Cc1ccc(/C=N/NC(=O)c2[nH]c3ccc(Br)cc3c2-c2ccccc2)s1`: the growth was 54.5%.

Consider `CCOc1ccc2nc(NC(=O)c3ccc(C(F)(F)F)cc3)sc2c1`, for which the growth was 105%.

The next test deals with OVCAR-4 ovarian. Described as above. Conditions: 10 µM unless noted.
With `Cn1ccnc1C(=O)/C=C/c1ccc(NC(=O)Nc2ccc(Cl)cc2)cc1`, the growth was 76.3%.

Turning to `C#Cc1nc(C2=C(C)/C(=N/OCc3ccccc3)CC2)cs1`, the growth is 16.7%.

With `COc1ccc(-n2c(SCC(=O)Nc3ccc(-c4nc5ccccc5[nH]4)cc3)nc3ccccc3c2=O)cc1`, the growth is -33.7% (active).

Take `COc1cc(OC)c(S(=O)(=O)NNC(=O)c2ccncc2)cc1C(=O)/C=C/c1ccc(C)cc1`: the growth was 91.3%.

Consider `COC(=O)C(C)NS(=O)(=O)/N=C1\NC(=O)NC1=C(Cl)Cl` (centres undefined), for which the growth is 113%.

In the case of `COc1ccc(C(=O)/C=C/c2ccc(Oc3nc(NCCO)nc(N4CCOCC4)n3)c(OC)c2)cc1`, the growth was 81.8%.

On to `NS(=O)(=O)c1cccc(Nc2nc(SCC(=O)c3ccc(Br)cc3)nc3ccccc23)c1`, for which the growth is 43.6%.

Regarding `O=C(N/N=C/c1ccc([N+](=O)[O-])o1)c1[nH]c2ccc(Br)cc2c1-c1ccccc1`, the growth is 38.2%.

For the compound `O=C(N/N=C/c1cccs1)c1[nH]c2ccc(Br)cc2c1-c1ccccc1`, the growth is 72.2%.

Regarding `COc1cc2cc(Oc3ccc(NC(=O)c4cccc(C(F)(F)F)c4)cc3)c(C)nc2cc1OCCN1CCCCC1`, the growth was 68.1%.

As for `N#Cc1nc(-c2ccccc2)oc1N1CC[C@@H](CO)C1`, the growth was 101%.

For `Cn1ccnc1C(=O)/C=C/c1ccc(NC(=O)Nc2ccc(F)cc2)cc1`, the growth was 76.2%.

For the compound `NS(=O)(=O)c1ccc(Nc2nc(Nc3ccccc3)nc(-n3nc(-c4ccccc4)cc3-c3ccccc3)n2)cc1`, the growth was 37.9%.

As for `C#Cc1nc(C2=C(C)C(O)/C(=N/O)C2)cs1` (centres undefined), the growth is 89.6%.

Consider `Cc1ccc2c(n1)C(=O)C(Cl)=C(Nc1cccc(C(C)C)c1)C2=O`, for which the growth is 22.6%.

Take `CN1CCc2c(sc3ncnc(N/N=C/c4ccc(Cl)c(Cl)c4)c23)C1`: the growth was 20.9%.

In the case of `O=C(CSc1nnc(-c2ccc3nc(-c4ccc(Cl)cc4)[nH]c3c2)o1)Nc1ccc(C(=O)/C=C/c2ccc(Cl)cc2)cc1`, the growth was 101%.

Regarding `O=C(N/N=C/c1ccc(Br)s1)c1[nH]c2ccc(Br)cc2c1-c1ccccc1`, the growth was 71.1%.

In the case of `C#Cc1nc(C2=C(C)C(O)CC2)cs1` (centres undefined), the growth is 115%.

With `O=C(N/N=C/c1ccc[nH]1)c1[nH]c2ccc(Br)cc2c1-c1ccccc1`, the growth is 33.2%.

`COc1ccc(/C=N/NC(=O)c2[nH]c3ccc(Br)cc3c2-c2ccccc2)s1`: the growth was 75.5%.

Turning to `C/C(=N\NC(N)=O)c1c(O)sc(=O)[nH]c1=O`, the growth is 105%.

Turning to `C#Cc1nc(C2=C(C)C(=O)/C(=N/OC(C)=O)C2)cs1`, the growth was 89.9%.

For the compound `Cn1ccnc1C(=O)/C=C/c1ccc(NC(=O)Nc2ccccc2)cc1`, the growth is 42.7%.

With `COc1cc(/C=C/C(=O)c2cc(OC)c(OC)c(OC)c2)ccc1OCc1ccccc1`, the growth was 41.2%.

Consider `CC(O)C(NC(=O)C1CCCN1C(=O)CNC(=O)C1CC(=O)NCC(=O)NC(Cc2c[nH]c3ccccc23)C(=O)NC(Cc2ccc(O)cc2)C(=O)NCC(=O)NC(CO)C(=O)NC(CCC(N)=O)C(=O)NC(Cc2c[nH]c3ccccc23)C(=O)N1)C(=O)NCC(=O)NC(CCC(N)=O)C(=O)NC(CCCNC(=N)N)C(=O)NC(CC(=O)O)C(=O)O` (centres undefined), for which the growth is 99.8%.

With `COc1cc(/C=C/C(=O)c2cc(OC)c(OC)c(OC)c2)ccc1OCc1ccc(F)cc1`, the growth was 46.9%.

Turning to `O=C(N/N=C/c1ccc([N+](=O)[O-])s1)c1[nH]c2ccc(Br)cc2c1-c1ccccc1`, the growth was 55.9%.

As for `N#Cc1c(-c2ccc(Cl)cc2)nc2c(-c3ccccc3)c(Nc3ccccc3)nn2c1N`, the growth is -7.41% (active).

As for `O=C(Oc1ccc2ccc(=O)oc2c1)c1ccc(Cl)cc1`, the growth was 119%.

In the case of `C#Cc1nc(C2=C(C)C(OC(=O)CCC(=O)O)CC2)cs1` (centres undefined), the growth is 108%.

With `C#Cc1nc(C2=C(C)C(=N\O)/C(=N/O)C2)cs1`, the growth is 99%.

In the case of `O=C(N/N=C/c1ccco1)c1[nH]c2ccc(Br)cc2c1-c1ccccc1`, the growth was 58.5%.

`COC(=O)C(Cc1ccccc1)NS(=O)(=O)/N=C1\NC(=O)NC1=C(Cl)Cl` (centres undefined): the growth was 112%.

`N#Cc1ccc(/C=N/NC(=O)c2[nH]c3ccc(Br)cc3c2-c2ccccc2)s1`: the growth was 54.6%.

`CCOc1ccc2nc(NC(=O)c3ccc(C(F)(F)F)cc3)sc2c1`: the growth was 107%.

The record behind these values is PubChem BioAssay (NCI).
